Data published in ChEMBL document CHEMBL3988442, “University of Dundee, Small-Polar-MMV Screening Library” (2021).
Out of some 66,000 compounds screened, about 960 (1.5%) showed an effect of 50% or more. The list comes from a sample in which strong results are over-represented; it also holds similar structures and randomly drawn compounds.

Test system: Trypanosoma brucei
Experiment: Trypanosoma brucei 72 hour study
Format: functional, organism-based
Design: scale not given: in the data most compounds retested in dose-response had high values

| SMILES | Percent Effect (30.3 µM, […]) [%] | Percent Effect (30 µM, 30.03 µM) [%] |
| --- | --- | --- |
| Br.Cc1ccc(N(CC(=O)c2ccc(Br)cc2)C2=NCCCCC2)cc1 | – | 102.1 |
| CC1(C)CC(N(Cc2cccnc2)Cc2cccnc2)CC(C)(C)N1.O=C(O)CC(O)(CC(=O)O)C(=O)O | 13.11 | – |
| CCC1(CO)CCCN(Cc2nccn2Cc2ccccc2)C1 (centres undefined) | – | -5.033 |
| CN(C)S(=O)(=O)c1cccc(CNc2cc(CO)ccc2Cl)c1 | 18.15 | – |
| CN(C)C(=O)c1cnc2n1CCN(Cc1ccccc1)C2.O=C(O)C(F)(F)F | – | -11.93 |
| CSc1ccc(-c2nc(CN3CCC(CN)C3)c(C)o2)cc1 (centres undefined) | – | 56.38 |
| CN(C)C1COC2(CCN(Cc3nccs3)CC2)C1.O=C(O)C(F)(F)F.O=C(O)C(F)(F)F (centres undefined) | -5.42 | – |
| O=C1CC2(CCN(Cc3ccoc3)CC2)CN1Cc1cc(F)cc(F)c1 | – | -15.51 |
| COC(=O)CN1CC(c2nc(Cc3ccccc3)no2)C1.O=C(O)C(=O)O | – | 101 |
| CCS(=O)(=O)N1CCC2(CC1)CN(CC1CCOC1)c1ccccc12.O=C(O)C(F)(F)F (centres undefined) | 14.83 | – |
| CN(C)C(=O)[C@H]1C[C@H]2OCC[C@H]2N(Cc2ccc3ccccc3n2)C1.O=C(O)C(F)(F)F.O=C(O)C(F)(F)F | -111.9 | – |
| COc1cccc(-c2noc(C3CCN(Cc4ccccc4C)C3)n2)c1.Cl (centres undefined) | -12.24 | – |
| CCc1nnc2n1CCN(C(=O)CCOc1ccc(C)cc1C)C2 | – | -30.52 |
| O=C(Cc1cccnc1)NC1COc2ccccc2C1=O (centres undefined) | -65.37 | – |
| Cc1c(-c2cc(C(F)(F)F)nc(N3CCC(N)CC3)n2)cnn1C | 47.45 | – |
| Cc1nccc(N[C@H]2CN(C(=O)CN3CCCC3=O)C[C@@H]2C(C)C)n1 | – | -19.05 |
| Fc1cccc(CN2CCOC3(COCCN(CC4CC4)C3)C2)c1.O=C(O)C(F)(F)F.O=C(O)C(F)(F)F (centres undefined) | -50.27 | – |
| Cc1nn(C)c2ncnc(N3CCCC(C)(O)C3)c12 (centres undefined) | – | 2.016 |
| CN(Cc1ccccn1)C1COC2(CCN(Cc3nccs3)CC2)C1 (centres undefined) | – | 58.22 |
| O=C1N[C@H]2OCCC[C@H]2[C@H](c2ccccc2)N1 | – | -11.46 |
| Nc1cc(-c2c[nH]nc2C2CCCCN2C(=O)C2CCCC2)ccn1 (centres undefined) | 11.59 | – |
| CCCn1ccnc1-c1cccc(NC(=O)C2CCCOC2)c1 (centres undefined) | -87.17 | – |
| CN(Cc1ccc(C#N)cc1)c1ncc(C(N)=O)cc1Cl | 12.46 | – |
| Cl.OC1(Cn2ccc3ncccc32)CCN(Cc2ccccc2F)CC1 | 12.85 | – |
| Cn1ncc2c1CCCC2NCc1cccc(OC2CCCC2)c1 (centres undefined) | 65.11 | – |

| SMILES | Percent Effect (30.3 µM, […]) [%] | Percent Effect (30 µM, 30.03 µM) [%] |
| --- | --- | --- |
| O=C(c1ccc(F)cc1)N1C[C@@H]2CN(c3ncccn3)C[C@@H]2C1 | -32.62 | – |
| Cl.O=S(=O)(N1CCCC1)N1CC[C@H](c2ccccc2)[C@H]2NCCCC[C@H]21 | -20.77 | – |
| O=C(NCCc1ccn(-c2ccc(F)cc2)n1)C1CCCOC1 (centres undefined) | 101.3 | – |
| c1ccc(-c2n[nH]c(CCNc3nnc(C4CCC4)o3)n2)cc1 | 99.86 | – |
| C1CCCN(CC2CCCN(Cc3noc(C4CC4)n3)C2)CC1 (centres undefined) | 63.76 | – |
| Cc1csc2nc3n(c(=O)c12)CCN(Cc1ccccn1)CC3.Cl | -40.83 | – |
| COC(=O)[C@H](CCSC)NC(=O)Cn1ccc2c(Cl)cccc21 | – | -28.3 |
| Cc1ccc(CNCc2c[nH]nc2C(C)(C)C)c(OC2CCOC2)c1 (centres undefined) | – | -38.61 |
| O=C(NCc1cccs1)[C@H]1CO[C@H]2CCN(C3CCCC3)C[C@H]2C1.O=C(O)C(F)(F)F | -53.03 | – |
| O=C(O)C(F)(F)F.O=C([C@H]1C[C@@H]2CCN(c3cccc(F)c3)C[C@H]2O1)N1CCCCO1 | -0.6141 | – |
| Cc1nn(C)c2nc(-c3ccccn3)nc(NC[C@@H]3CCCO3)c12 | – | -82.13 |
| CN(C)C(=O)N1CC2(CCNCC2)c2cc(Cl)ccc21.Cl | -10.23 | – |
| CCc1cc(N2C[C@H](C3CC3)[C@@H](N)C2)nc(N2CCCC2)n1 | – | 72.1 |
| Cc1ccc2c(c1)CN(C(=O)c1cccnc1)C(CN(C)C)CO2.Cl (centres undefined) | -3.741 | – |
| NC(=O)CNC(=O)c1ccc(CNCc2ccc(F)cc2F)cc1 | – | -29.88 |
| COc1cc(C)c(S(=O)(=O)NCc2cccnc2N(C)C)c(C)c1 | 6.422 | – |
| O=C(O)C(F)(F)F.O=C(O)C(F)(F)F.O=C(c1ccncc1)N1CC2(CCNCC2)c2cc(Cl)ccc21 | -51.23 | – |
| CCc1ccc(C(O)CN2CCN(c3cccc(OC)c3)CC2)cc1 (centres undefined) | – | -8.228 |
| Cc1nc(C)c(C(=O)N2CCc3nc4c(C)csc4c(=O)n3CC2)s1.Cl | -52.81 | – |
| Cc1nc(-c2ccccc2)cc(C2CCNCC2)n1.Cl | -24.18 | – |
| CN1CCN(C(=O)C2CCN(c3cccnn3)CC2)CC1 | -20.3 | – |
| CCOC(=O)C1CC2(CCCCC2)N2CCC(=O)N12 (centres undefined) | -30.31 | – |
| Cc1noc([C@]23COC[C@H]2CN(C(=O)COC2CCCC2)C3)n1 | -59.73 | – |
| COc1cc2c(cc1CNC(Cc1cccs1)c1nccs1)OCO2.Cl (centres undefined) | -17.08 | – |
